In PubChem BioAssay AID2796 (The Scripps Research Institute Molecular Screening Center, 2010) one finds activation data, which are given here for 92 molecules.

The campaign covered roughly 320,000 compounds. About 8,000 (2.5%) were called active. The full list was thinned out, with actives kept by preference. A number with no mark means an inactive call. No stated cut-off is given here; in the data, active means activation above about 47%; inactive means the rest.

The target of this assay is Aryl hydrocarbon receptor (Homo sapiens) (UniProt P35869). Nature of the assay: AHR activators, primary screen, cell-based, luminescence, luciferase reporter, human (AID 2796).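 Further: 0% = vehicle wells and 100% = reference agonist.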 The following applies: AHR-responsive luciferase reporter cells, at 5 µM, active compounds read high. On the technique in general: In a reporter assay the amount or activity of a reporter protein is the signal.
Chain of Aryl hydrocarbon receptor (Homo sapiens) (P35869 whole entry, looked up): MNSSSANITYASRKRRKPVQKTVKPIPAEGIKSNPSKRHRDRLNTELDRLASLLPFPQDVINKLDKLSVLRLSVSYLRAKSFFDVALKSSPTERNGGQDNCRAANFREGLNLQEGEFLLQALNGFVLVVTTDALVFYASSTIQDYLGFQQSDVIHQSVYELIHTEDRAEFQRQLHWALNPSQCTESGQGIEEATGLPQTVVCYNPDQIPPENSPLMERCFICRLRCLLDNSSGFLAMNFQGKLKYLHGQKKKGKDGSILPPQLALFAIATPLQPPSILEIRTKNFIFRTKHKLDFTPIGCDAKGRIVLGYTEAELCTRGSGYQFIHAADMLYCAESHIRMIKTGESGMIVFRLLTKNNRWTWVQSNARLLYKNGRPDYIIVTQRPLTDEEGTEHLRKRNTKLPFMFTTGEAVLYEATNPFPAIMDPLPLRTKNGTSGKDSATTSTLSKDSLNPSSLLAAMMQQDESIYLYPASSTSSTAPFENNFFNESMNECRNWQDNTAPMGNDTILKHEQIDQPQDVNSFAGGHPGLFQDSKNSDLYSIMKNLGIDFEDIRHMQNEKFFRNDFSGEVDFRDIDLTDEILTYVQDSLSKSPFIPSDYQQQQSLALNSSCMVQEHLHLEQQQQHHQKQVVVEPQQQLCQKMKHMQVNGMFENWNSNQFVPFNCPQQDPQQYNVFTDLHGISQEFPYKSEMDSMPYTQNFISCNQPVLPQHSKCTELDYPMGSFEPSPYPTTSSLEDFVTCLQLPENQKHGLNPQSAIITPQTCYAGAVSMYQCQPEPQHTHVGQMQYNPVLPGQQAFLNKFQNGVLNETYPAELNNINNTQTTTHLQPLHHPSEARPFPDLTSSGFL
As to `O=C(NCC#CCSc1nnc(-c2cccc3ccccc23)o1)c1cccs1`, the activation is -2.43%.

For `C=CCN1C(=O)C2(OCCCO2)c2cccc(Cl)c21`, the activation was -2.96%.

In the case of `CCCCn1c(N)c(N(CCOC)C(=O)CSCC(=O)Nc2cccc(C)c2)c(=O)[nH]c1=O`, the activation is 1.66%.

On to `CCOC(=O)c1c(C)n(C)c2ccc(OC)c(NC(=O)CN3CCC4(CC3)OCCO4)c12`, for which the activation is 0.77%.

`O=C1c2ccccc2C(=O)N1c1cccc2ccccc12`: the activation was 0.6%.

For `COc1cccc(OC)c1C(=O)Nc1nnc(C(C)C)s1`, the activation was 15.7%.

As to `CC1=NN(/C(=N\c2nnc(C)s2)Nc2ccccc2)[C@H](c2ccc(C)cc2)S1`, the activation was 3.18%.

In the case of `COc1ccc(NC(=O)CNc2cc(S(=O)(=O)N3CCOCC3)ccc2N2CCOCC2)c(OC)c1`, the activation is -1.67%.

As to `O=C(CCCN1CCc2[nH]c3ccc(F)cc3c2C1)c1ccc(F)cc1`, the activation is 2.64%.

With `CC(C(=O)N=Nc1c(O)n(C)c2ccc(Br)cc12)n1cnc2ccccc2c1=O` (configuration not stated), the activation is 80% (active).

Turning to `Cc1nn(-c2cc(Cl)ccc2N)c(=O)c2ccccc12`, the activation was 0.58%.

For the molecule `OCc1n[nH]c(CO)n1`, the activation was -0.81%.

For `Cc1cc(N2CCOCC2)nc(-c2ccc(Br)cc2)n1`, the activation is 86.8% (active).

For `Fc1ccc(/C=N/Nc2nc(-c3cccnc3)nc3ccccc23)cc1`, the activation is 69.7% (active).

Take `COc1ccc(-n2c(=S)[nH]c3sc4c(c3c2=O)CCc2ccccc2-4)cc1`: the activation was 8.98%.

Take `COc1ccc(CCNC(=O)CN2C(=O)CCSc3ccccc32)c(OC)c1`: the activation was -0.88%.

As for `Cc1ccc(C(=O)N/C(=C\c2cn(S(=O)(=O)N(C)C)c3ccccc23)C(=O)N2CCCC2)cc1`, the activation is 0.25%.

As to `Cc1ccc(C)c(NC(=O)COC(=O)CSc2ccccc2)c1`, the activation is -0.94%.

With `COc1ccc(-c2cc(-c3ccc(N)cc3)nc(N)c2C#N)cc1OC`, the activation is 79.4% (active).

`CC1(C)Oc2ccc(C(=O)N3CCOCC3)cc2N(CC(=O)Nc2ccccc2)C1=O`: the activation is 1.48%.

On to `Cc1ccc(C(=O)Cc2nnc(C)s2)cc1`, for which the activation is -0.8%.

With `Cc1nn(C)c(C)c1Sc1ccccc1N`, the activation was 2.57%.

On to `COc1ccc(N2CCN(C(=O)c3ccc(N4CCCCS4(=O)=O)cc3)CC2)cc1`, for which the activation is 1.84%.

For the molecule `Cn1ccc(=Nc2ccc(NC(=O)c3ccc(N=c4ccn(C)c5ccc([N+](=O)[O-])cc45)cc3)cc2)cc1`, the activation is 2.76%.

On to `c1ccc(Nc2nc(-c3ccncc3)cs2)nc1`, for which the activation is 79% (active).

For `CCC(C)c1ccc(NC(=O)COC(=O)C2CCCC2)cc1` (configuration not stated), the activation was -0.7%.

Regarding `CCOC(=O)c1c(C2CC2)csc1NC(=O)CSCc1c(C)noc1C`, the activation was 74.2% (active).

Take `COc1cc(NC(=O)c2ccc(-c3csc(C)n3)cc2)c(OC)cc1Cl`: the activation was 98.4% (active).

Turning to `CCOC(=O)N1CCC(N2Cc3cccc(C(=O)Nc4ccc(S(=O)(=O)N(CC)CC)cc4)c3C2=O)CC1`, the activation is -1.91%.

As for `Clc1ccc(-c2nnc(SCc3nc4ccccc4s3)o2)cc1`, the activation is 18.2%.

Regarding `COc1ccc(N2CCN(S(=O)(=O)c3cc4c5c(c3)C(C)C(=O)N5CCC4)CC2)cc1` (configuration not stated), the activation was -1.29%.

For `C#CCNc1ccc(C(=O)OCC)cc1`, the activation is -1.69%.

With `O=C(Nc1nnc(C2CC2)s1)c1ccccn1`, the activation was -1.71%.

On to `CCCn1c(CCNc2nc(-c3ccc(OC)cc3)cs2)nc2ccccc21`, for which the activation is 15%.

Take `O=C(Nc1cccn(Cc2ccccc2Cl)c1=O)NC1CCCCC1`: the activation is -0.61%.

Consider `CN(C)C1=NC[C@H](Cc2ccccc2)N1CCc1ccc(F)cc1`, for which the activation was 5.16%.

As for `Cc1ccc2nc(-c3ccc(NC(=O)c4cccnc4)cc3)oc2c1`, the activation was -9.23%.

For the molecule `COc1ccc2nc(Nc3nc(-c4ccncc4)cs3)sc2c1`, the activation is 107% (active).

Regarding `CCC1CCc2c(sc(NC(C)=O)c2C#N)C1` (configuration not stated), the activation is 1.29%.

For `O=C1CCc2cc(S(=O)(=O)Nc3ccc(C(F)(F)F)cc3)cc3c2N1CC3`, the activation is -2.33%.

For `CCCc1cc(=S)n2c([nH]c3ccccc32)c1C#N`, the activation was 63.8% (active).

Regarding `CN(C)c1ccc(/C=N/Nc2cc(N3CCOCC3)nc(N3CCOCC3)n2)cc1`, the activation is 7.92%.

Take `COc1ccccc1N1CCN(C(=O)C2Cc3ccccc3CN2C(=O)c2ccco2)CC1` (configuration not stated): the activation is 1.25%.

`O=C(NCc1ccco1)c1cccn2c(=O)c3c4c(sc3nc12)CCCC4`: the activation was 48.2% (active).

Regarding `C=CCNC(=O)COc1coc(CN2CCN(Cc3ccccc3)CC2)cc1=O`, the activation was 1.03%.

On to `CC1C(=O)Nc2ccccc2N1C(=O)c1ccc(F)cc1F` (configuration not stated), for which the activation was 3.47%.

Consider `Brc1ccc(C2=CC(c3ccco3)n3ncnc3N2)cc1` (configuration not stated), for which the activation is 95.6% (active).

Regarding `COc1ccccc1C(=O)COC(=O)COc1ccc(C#N)cc1`, the activation was -0.13%.

As for `CCCCNC(=O)CSc1nc2n[nH]c(C)c2c(=N)n1-c1cccc(Cl)c1C`, the activation is 13.7%.

Consider `COCCN(CCOC)S(=O)(=O)NC[C@H]1O[C@@H](n2cnc3c(N)ncnc32)[C@H](O)[C@@H]1O`, for which the activation was 0.98%.

Regarding `Cc1cccc(C(=O)OCC(=O)NC(C)C2CC3CCC2C3)c1O` (configuration not stated), the activation is -0.37%.

Take `Cc1ccc(C2(C(F)(F)F)N=C3Sc4cc(C)cc(C)c4N3C(=O)N2)cc1` (configuration not stated): the activation is 70.8% (active).

For the molecule `COCC(=O)Nc1c(C(=O)N2CCCC2)oc2ccccc12`, the activation is 74.5% (active).

As for `CC(C)Cc1nnc(NC(=O)CCC(=O)Nc2ccc3cn[nH]c3c2)s1`, the activation was 24.7%.

Regarding `CC(=O)c1ccccc1OCc1ccc(C(=O)c2ccccc2)cc1`, the activation was 0.89%.

`CCCCOc1ccc(NC(=O)CSCC(=O)OCC)cc1`: the activation was -0.97%.

As for `C/C(=N\NC(=O)c1cccnc1)c1ccc(-n2ccnc2)cc1`, the activation was 94.3% (active).

In the case of `CN(C)C(=O)c1ccc(NC(=O)COC(=O)c2cc3c(s2)CCCCC3)cc1`, the activation is -0.09%.

As to `CCSc1nsc(NC(=O)Nc2cccc(C(C)=O)c2)n1`, the activation was 76.5% (active).

Turning to `Cc1ccc(S(=O)(=O)N(C)CC(=O)NCC(c2ccc(F)cc2)N2CCOCC2)cc1` (configuration not stated), the activation is -0.69%.

On to `O=S(=O)(Nc1ccc(-n2cnnn2)cc1)c1ccc(Cl)cc1`, for which the activation is 1.5%.

`COC(=O)[C@]1(Cc2ccccc2)N[C@H](CN(C)S(=O)(=O)c2ccc(OC(F)(F)F)cc2)[C@@H]2C(=O)N(C)C(=O)[C@@H]21`: the activation was -1.46%.

For `O=S(=O)(c1ccc(Br)cc1)c1nc(-c2ccccc2)oc1N1CCOCC1`, the activation was 3.81%.

As for `Cc1[nH]n(-c2ccccc2)c(=O)c1/C=N/NC(=O)c1ccoc1C`, the activation was 24.8%.

On to `Cc1ccc(-n2ncc3c(Nc4cccc(C(=O)O)c4)ncnc32)cc1`, for which the activation was -0.95%.

Consider `CCOC(=O)c1ccc(NC(=O)c2cc(=O)[nH]c3ccccc23)cc1`, for which the activation is -0.98%.

Turning to `CC(=O)NC(CC(=O)Nc1ccc(S(=O)(=O)N2CCOCC2)cc1)c1ccccc1` (configuration not stated), the activation is 0.88%.

Regarding `O=C(Nc1ccc(N2CCOCC2)nc1)c1c(F)cccc1F`, the activation is -5.89%.

With `O=C(c1ccncc1)N1CCN(c2ccc3ccccc3n2)CC1`, the activation is -0.88%.

On to `CCCCCOc1ccc(CSC2=NCCN2)cc1[N+](=O)[O-]`, for which the activation is 6.95%.

With `O=S(=O)(Nc1cc(S(=O)(=O)N2CCOCC2)ccc1N1CCCC1)c1cccs1`, the activation was 1.52%.

Take `Clc1ccc(CSc2nnc([C@@H]3CCCN3)o2)cc1`: the activation was 0.21%.

In the case of `COc1ccc(CCNC(=O)CCc2cn(C)c3ccccc23)c(OC)c1`, the activation is 48.4% (active).

Turning to `CCC1CCCCN1CCNC(=O)c1[nH]c(C)c(C(C)=O)c1C` (configuration not stated), the activation is 1.61%.

Take `Cc1ccc(C(=O)NNC(=O)c2cc3cc4ccccc4nc3s2)cc1`: the activation is 64% (active).

On to `O=C(NCc1cccnc1)c1ccc(CS(=O)(=O)c2ccc(Br)cc2)o1`, for which the activation is 77.4% (active).

As to `Cc1ccc(NS(=O)(=O)c2ccc(N/N=C/c3ccccc3OCC(=O)O)c([N+](=O)[O-])c2)c(C)c1`, the activation is 2.69%.

Turning to `O=C(Nc1nc(-c2cccnc2)cs1)c1ccccc1F`, the activation is 11.7%.

As to `COc1ccc(N2C(=O)C3C(C2=O)C(C(=O)c2ccccc2)N2CCCC32)cc1` (configuration not stated), the activation was 5.21%.

Regarding `COc1ccccc1NC(=O)C1=C(C)Nc2ncnn2C1c1ccc(C)o1` (configuration not stated), the activation is 13.1%.

With `NS(=O)(=O)c1ccc(N=Nc2c(O)[nH]c3ccc(Br)cc23)cc1`, the activation was -10.5%.

As for `c1ccc2[nH]c(-c3nc4ccccc4[nH]3)nc2c1`, the activation was 71.2% (active).

With `COc1cccc(OC)c1C(=O)Nc1ccc2c(c1)n(C)c(=O)n2C`, the activation is 1.94%.

For the molecule `O=C(c1c(F)cccc1F)N1CCN(c2ncc(Br)cn2)CC1`, the activation is 1.98%.

As to `C[C@H](CO)N1C[C@H](C)[C@H](CN(C)C(=O)Nc2ccc(C(F)(F)F)cc2)Oc2c(NC(=O)c3ccncc3)cccc2C1=O`, the activation was 5.42%.

As to `Cc1cc(NC(=O)/C=C/C(=O)N(c2ccccc2C)C(C(=O)NC2CCCC2)c2ccc(F)cc2)no1` (configuration not stated), the activation is 6.2%.

With `Cn1c2ccccc2n2c(=O)c(=O)n(CC(=O)c3ccc(F)cc3)nc12`, the activation is 0.34%.

As to `Cn1c2ccccc2c2c(C(=O)N3CCN(c4ccc(F)cc4)CC3)cn(C3CCCC3)c(=O)c21`, the activation is 12.2%.

`CCCC(=O)Nc1nnc(CC(=O)OCC)s1`: the activation was 3.91%.

With `CC(C)(C)OC(=O)C[C@@H]1C/C=C\C[C@@H](CC(=O)NCCO)C(=O)N[C@H](Cc2c[nH]c3ccccc23)COC1=O`, the activation is 0.32%.

For the molecule `CCN(CC)C(=O)c1sc2nc(-c3ccccc3)ccc2c1N`, the activation was 76.4% (active).

Turning to `CCN(CC)P(=O)(C(NC(=O)OC)C(F)(F)C(F)(F)C(F)(F)C(F)F)N(CC)CC` (configuration not stated), the activation is -0.37%.
